In the library only some 19% were active in any assay of this set; here they are far more common.
Pf growth 96h: inhibits malaria parasite growth, 96 h; P. falciparum luciferase reporter growth, 96 h; Potency, µM (doses to about 28.7 µM), inactives show top-dose activity change, negative = inhibition, actives largely listed as inhibitors; 320,000 compounds, 6.9% hits; also: potency is read from the fitted curve at half-maximal effect; % is scaled to controls: 0 for no effect and ±100 for the full control effect
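Luminescence readout: decreased luciferase signal marks inhibited growth of reporter-expressing P. falciparum in infected red cells (2% hematocrit, 0.05% parasitemia final), exposed to compound two generations (96 h, 37 C, 5% CO2).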
AMA1 RON2 block: inhibitors of Plasmodium falciparum AMA1-RON2 interaction; Potency, µM (top dose mostly 58.2 µM), inactives show at the highest dose activity change, negative = inhibition, hits mostly inhibitors; 360,000 compounds, 0.2% hits; AlphaScreen AMA1-biotinylated RON2 peptide binding;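 also: potency is read from the fitted curve at half-maximal effect; 0% = vehicle wells and -100% = peptide control; nearly all actives have a fitted effect of over 45% in size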
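AMA1 (3D7) with his tag at 25 nM final met compounds first, then biotinylated RON2 peptide at 25 nM; detection used donor plus acceptor beads, 10 µg/mL apiece, read by AlphaScreen after 30 min at room temperature.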
Pf growth 48h: P. falciparum growth inhibition at 48 hours (one generation); 310,000 compounds, 5.9% hits; P. falciparum luciferase growth in erythrocytes, 48 h; Potency, µM (titrated, usually from 28.7 µM), for the others: at the top dose activity change, negative = inhibition, hits mostly inhibitors; also: potency is read from the fitted curve at half-maximal effect; % is scaled to controls: 0 for no effect and ±100 for the full control effect
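Here the parasites carry a stable luciferase gene and grow inside erythrocytes in Albumax-based RPMI medium with compound for one erythrocytic cycle. Activity is scored as loss of luminescent signal.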
CHX counter: counter-screen for Shiga toxin inhibitors: cycloheximide protein synthesis inhibition. cell reporter, cycloheximide protein synthesis inhibition counterscreen. max response, %. 300,000 compounds, 12% hits. AID 2314; in the data active = max response mostly above about 13%, no sharp cut-off; inactive = mostly below about 14%; also: read at 38.3 µM for the half of the compounds with a filed dose; 0% is about no effect
Shiga inhibitor: inhibitors of Shiga toxin in Vero cells. AID 2315. Vero cells, Shiga toxin protein synthesis inhibition reporter. inhibition, % at 38.7 µM. 290,000 compounds, 9.2% hits; in the data active = inhibition mostly above about 28%, no sharp cut-off; inactive = mostly below about 43%; also: 0% is about no effect
SARS PLpro yeast: inhibitors of SARS-CoV papain-like protease in yeast. S. cerevisiae expressing SARS-CoV PLpro, growth rescue. Potency, µM (highest dose often 32.9 µM), for the others: top-dose activity, positive = growth rescue, usual class: activators. 330,000 compounds, 0.19% hits. AID 485353; calls by dose curve; also: potency is read from the fitted curve at half-maximal effect; 0% is about no effect; nearly all actives have a fitted effect of over 55% in size
* marks the source's active call; other numbers are inactive results; u = inconclusive; x = no result shown; [ ] = remark or other dose. Unless noted, calls follow the shape of the dose curve; as a rule, active = well fitted curve in the direction sought with a large enough effect; inconclusive = small, poorly fitted or top-dose-only effect, or another doubt; inactive = no such curve, though single readings can be large; an effect the other way counts as inactive or inconclusive.

SMILES	Pf growth 96h	AMA1 RON2 block	Pf growth 48h	CHX counter	Shiga inhibitor	SARS PLpro yeast
Cc1ccc(C(=O)N2CCN(c3ccccc3)CC2)cc1S(=O)(=O)N1CCCC1	12%	-15%	u	-5	-6	1%
CC(C)C[C@H](N)C(=O)N[C@H](C(=O)N[C@@H](CCCN=C(N)N)C(=O)N[C@H](CS)C(=O)NCC(=O)N[C@@H](CCCCN)C(=O)N[C@@H](Cc1cnc[nH]1)C(=O)N[C@@H](CO)C(=O)N[C@@H](CCCN=C(N)N)C(=O)O)C(C)C	x	x	x	-1	-5	x
CCS(=O)(=O)N1CCC(c2nc(-c3ccc(C(F)(F)F)cc3)no2)CC1	-13%	-3%	-15%	0	-17	0%
O=C(NC(NC(=S)Nc1ccccc1)C(Cl)(Cl)Cl)c1cccc(Cl)c1 (stereo not drawn)	13µM*	-3%	u	11	16	1%
CN(c1ccc(OCC(=O)N2CCN(C/C=C/c3ccccc3)CC2)cc1)S(=O)(=O)c1cccs1	u	-16%	9.3µM*	-3	12	0%
O=CN1CCCN(Cc2nc(-c3cccc(Cl)c3)no2)CC1	3%	-11%	87%	28*	24	0%
COc1cc(C2NC(=O)NC(O)(C(F)(F)F)C2C(=O)c2cccs2)ccc1O (stereo not drawn)	13µM*	7%	0%	34*	87*	4%
c1ccc(Cn2nnc(CNc3ccccc3)c2-c2c(CNc3ccccc3)nnn2Cc2ccccc2)cc1	1.9µM*	-19%	2.6µM*	-2	-3	1%
Cc1ccc(S(=O)(=O)N2CCCC2)cc1C(=O)NCCN1CCOCC1	20%	7%	u	29*	28*	2%
O=C(c1cccs1)N1CCN(Cc2cccc([N+](=O)[O-])c2)CC1	-28%	u	3%	-4	20	27%
CCCCC(C(=O)OCC)C(N)Cc1ccc(F)cc1 (stereo not drawn)	45%	6%	u	16	-15	4%
COC(=O)c1ccc(C(=O)OC)c(NC(=O)CS(=O)(=O)Cc2ccccc2)c1	5.2µM*	0%	6%	-1	-8	3%
COc1ccccc1CNC(=O)C1CCC(CNc2c(N3CCC(C)CC3)c(=O)c2=O)CC1 (stereo not drawn)	0%	-2%	0%	2	3	-2%
O=C1CC(N2CCN(Cc3ccc4c(c3)OCO4)CC2)C(=O)N1Cc1ccc(N2CCCC2=O)cc1 (stereo not drawn)	9.3µM*	-10%	u	-3	-12	-4%
C/C(O)=C(/C#N)c1nc2ccccc2[nH]1	-13%	25%	37%	-1	-4	6%
Cc1cc(C)cc(NC(=O)c2ccc(S(=O)(=O)N(C)CC3CCCO3)cc2)c1 (stereo not drawn)	2.6µM*	-1%	u	-2	-5	-2%
O=c1[nH]n2c(=O)c3c([nH]c2c1N=Nc1cccc(Cl)c1)CCC3	u	30%	-19%	-1	-8	4%
O=C(O)CCC(=O)N1N=C(c2c(-c3ccccc3)c3cc(Cl)ccc3[nH]c2=O)CC1c1cccs1 (stereo not drawn)	u	-15%	-14%	0	-6	-5%
COc1cccc(NC(=O)CCN2C(=O)c3ccccc3S2(=O)=O)c1	x	5%	0%	14*	33	1%
CCn1cc(C(=O)O)c(=O)c2cc(F)c(N3CCN(C(=S)NC(=O)c4ccccc4Br)CC3)cc21	5.2µM*	97%	u	3	3	3%
c1cncc(-c2nc3ccccc3o2)c1	u	6%	47%	21*	39	-2%
COc1ccc(Cc2noc(CN(C)CC3(N4CCOCC4)CCCCC3)n2)cc1OC	u	89%	-16%	-2	-12	-3%
O=C(CSc1nc2ccccc2c(=O)[nH]1)Nc1cccc([N+](=O)[O-])c1	1.2µM*	2%	-21%	-2	14	-4%
Cc1cc(C(=O)N/N=C/c2c3ccccc3cc3ccccc23)n[nH]1	19%	11%	-16%	10	21	-3%
O=C(NCc1ccc2c(c1)OCO2)C1CCCCC1	u	17%	16%	13*	42*	3%
SMILES	Pf growth 96h	AMA1 RON2 block	Pf growth 48h	CHX counter	Shiga inhibitor	SARS PLpro yeast
Cc1ccc(NC(=O)Cn2cnc3c(nnn3Cc3ccc(F)cc3)c2=O)cc1	-33%[1.15 µM]	-7%	2%	-4	18	-1%
O=[N+]([O-])c1ccc(S(=O)(=O)Nc2ccc(-c3ccccc3)cc2)cc1	x	-26%	x	x	x	x
COc1ccc(S(=O)(=O)N2CCOCC2)cc1NC(=O)c1ccc(OC(F)F)cc1	-7%	-3%	u	x	x	4%
O=C(NCCCn1ccnc1)c1nn2c(C(F)(F)F)cc(-c3ccccc3)nc2c1Cl	-10%	-9%	15µM*	-6	-16	-5%
CC1CCCN(CCCN2C(=O)C3C(C(=O)Nc4cccc(Cl)c4)C4C=CC3(O4)C2C(=O)NC2CCCCC2)C1 (stereo not drawn)	-3%	3%	u	-4	2	-2%
Cc1ccc(CNC(=O)CCS(=O)(=O)c2cc3c(cc2Cl)NC(=O)CO3)cc1	-14%	-4%	u	13	-6	-3%
O=C(COc1ccccc1[N+](=O)[O-])N/N=C/C=C/c1ccco1	132%	12%	78%	8	39	2%
COc1cccc(NS(=O)(=O)c2cc3c(cc2C)N(C(C)=O)CCO3)c1	u	-9%	-13%	-1	-1	10%
COc1ccccc1N(CC(=O)N1CCCCC1C)S(=O)(=O)c1ccc(Cl)cc1 (stereo not drawn)	x	9%	x	x	x	x
NC(=O)c1c(/N=C/c2cccs2)sc2c1CCCC2	55%	4%	53%	10*	21	-1%
O=C(COC(=O)c1ccc(Cl)nc1)NCCc1ccc(Cl)cc1	x	-22%	x	x	x	-12%
Nc1nc2c(Cl)ccc(Cl)c2s1	8.3µM*	-3%	u	-4	32	2%
CCc1ccc(-c2nc(CS(=O)CC(=O)NCCc3ccccc3)c(C)o2)cc1 (stereo not drawn)	u	-7%	22%	21*	43	6%
Cn1c(SCc2nn[nH]n2)nc2c1c(=O)n(Cc1ccccc1Cl)c(=O)n2C	-9%	-12%	-9%	-1	-19	1%
CCOc1ccc(N(CC(=O)Nc2ccc(OC)cc2)C2=NC3CS(=O)(=O)CC3S2)cc1 (stereo not drawn)	13µM*	-4%	6%	-1	-5	-1%
CCn1nc(C(=O)Nc2ccc(C)c(C)c2)c(Cl)c1Cl	102%	-1%	-14%	14	-2	10%
O=C(CSc1n[nH]c(=O)[nH]c1=O)N/N=C/c1ccccc1	42%	13%	-7%	-4	-4	16%
COc1cccc(NC(=O)N2CCCCCC2)c1	27%	-10%	100%	74*	46*	-7%
COc1ccc(CNC(=O)CN(Cc2ccco2)C(=O)CCC(=O)Nc2ccccn2)cc1	-12%	0%	15%	5	-5	2%
CCOCCCNC(=S)Nc1ccc(Br)cc1Cl	-21%	1%	u	12*	36	0%
COc1ccc(NC(=O)N2CCCC(c3ccccc3)C2)cc1 (stereo not drawn)	2.1µM*	-10%	-29%	17*	47	-3%
COc1ccc(CCNC(=O)c2cc3ccccn3n2)c(OC)c1OC	-47%	13%	x	17	12	-6%
COc1ccc(C(=O)N/N=C/c2ccc(N3CCOCC3)o2)cc1OC	-1%	42%	3%	7	-7	7%
CCCOc1ncnc2c1[nH]c1ccccc12	65%	-1%	68%	42*	60	-19%

Compound activity as filed in PubChem.
